In the library only some 2.4% were active in any assay of this set; here they are far more common.
MCL1 BIM primary = disrupts human MCL1 binding to BIM-BH3 peptide. GST-MCL1 / FITC-Bim-BH3 fluorescence polarization. inhibition, % at 10.9 µM. actives 0.68% (n = 320,000). Q07820;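 active = inhibition above the mean inhibition of all tested compounds plus 3 SD, set per campaign, cut at about 40% in these data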;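 also: higher means more loss of mP so more displacement of Bim peptide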
Target sequence (Q07820 whole entry, looked up): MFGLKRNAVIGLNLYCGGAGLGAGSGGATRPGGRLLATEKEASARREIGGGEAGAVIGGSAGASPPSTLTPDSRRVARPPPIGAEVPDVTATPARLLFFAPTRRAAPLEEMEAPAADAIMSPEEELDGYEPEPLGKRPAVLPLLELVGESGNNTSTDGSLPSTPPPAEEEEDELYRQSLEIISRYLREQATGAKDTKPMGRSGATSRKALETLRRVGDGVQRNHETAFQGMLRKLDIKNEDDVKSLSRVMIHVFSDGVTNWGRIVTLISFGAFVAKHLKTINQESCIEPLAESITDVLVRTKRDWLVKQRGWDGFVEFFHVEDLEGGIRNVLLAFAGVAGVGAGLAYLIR
TNF death inh = blocks TNF-alpha induced death of Jurkat FADD-/- cells | activation (protection from cell death), % at 10 µM | Jurkat FADD-/- TNF necroptosis rescue, ATP luminescence, 24 h; 0 = TNF only, 100 = no-TNF cells | actives 0.068% (n = 220,000) | AID 463075;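 active = activation, meaning protection from cell death, of at least 50% relative to plate controls; inactive = activation below 50%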;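 also: necroptosis triggered by 40 ng/mL TNF-alpha added together with compound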
L929 necroptosis = L929 zVAD cell death inhibition. viability rescue, % at 10 µM. L929 zVAD necroptosis rescue, ATP luminescence, 24 h; with zVAD 60 µM. AID 1377. actives 0.38% (n = 220,000);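 active = activation, scaled between plate controls, above about 75%, limit read from the data; inactive = activation under that limit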
Mcl1 Noxa PPI = disrupts binding of human Mcl-1 to Noxa peptide; actives 1.5% (n = 220,000); TR-FRET Mcl-1/Noxa peptide binding, 2 h; Q07820; inhibition, % at 21.7 µM;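 active = compounds that cut the protein-peptide binding signal by more than 50% relative to plate controls in a single-dose test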;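 also: His-tagged Mcl-1 with rhodamine Noxa BH3 peptide and terbium anti-His antibody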
Bim-Mcl-1 = disrupts Bim peptide binding to human Mcl-1 | Bead-based flow cytometry, Bim peptide-Mcl-1 binding | actives 0.1% (n = 190,000) | inhibition, % at 10 µM | Q07820; in the data active = inhibition above about 40%
Mcl1-Bid inh = disrupts binding of human Mcl-1 to Bid peptide; inhibition, % at 21.7 µM; Q07820; TR-FRET Mcl-1/Bid-Dy647 peptide binding, 1536-well; actives 0.97% (n = 220,000);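 active = compounds that cut the binding signal by more than half at the single screening dose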;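 also: His-tagged Mcl-1 with europium anti-His antibody binding Bid BH3 peptide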
Bcl-xL conf = counter-screen for MCL1 inhibitors: confirmation of human Bcl-xL inhibitors; actives 54% (n = 1,700); inhibition, % at 10.9 µM; shares compounds with MCL1 BIM primary; GST-Bcl-xL / FITC-Bim BH3 peptide FP binding; AID 2166;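 active = inhibition above a cutoff equal to the mean inhibition of all tested compounds plus 3 SD, cut at about 30% in these data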
Target sequence (Q07817 whole entry, looked up): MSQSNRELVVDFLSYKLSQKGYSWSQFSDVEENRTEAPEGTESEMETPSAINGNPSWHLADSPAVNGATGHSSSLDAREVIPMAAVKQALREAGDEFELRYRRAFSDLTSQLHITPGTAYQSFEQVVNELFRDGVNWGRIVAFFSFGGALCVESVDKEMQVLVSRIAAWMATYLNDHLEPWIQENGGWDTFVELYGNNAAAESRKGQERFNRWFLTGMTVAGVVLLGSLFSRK
MCL1 inh confirm = MCL1-BIM-BH3 interaction inhibition, confirmation; actives 61% (n = 1,700); GST-MCL1 / FITC-Bim-BH3 fluorescence polarization; shares compounds with MCL1 BIM primary; inhibition, % at 10.9 µM;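 active = inhibition above the average of all tested compounds plus 3 SD, cut at about 40% in these data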
Hits are given with their value; i = inactive; nt = no result given; + = active, no number.

SMILES | MCL1 BIM primary | TNF death inh | L929 necroptosis | Mcl1 Noxa PPI | Bim-Mcl-1 | Mcl1-Bid inh | Bcl-xL conf | MCL1 inh confirm
COc1cc(C(=O)N2CCN(C(=O)c3cc(-c4ccc(Br)cc4)n[nH]3)CC2)cc(OC)c1OC | i | nt | nt | nt | nt | nt | nt | nt
COc1ccc(/C=N/NC(=O)c2nn(-c3ccccc3)c(=O)c3c(N)scc23)cc1 | 41.0 | i | i | 54.7 | i | i | i | i
COC(=O)[C@H]1[C@H]2C[C@@H]3c4[nH]c5cc(OC)ccc5c4CCN3C[C@H]2C[C@@H](OC(=O)c2cc(OC)c(OC)c(OC)c2)[C@@H]1OC | i | nt | nt | nt | nt | nt | nt | nt
COCCN(C(=O)c1csnn1)C(C(=O)NC1CCCC1)c1ccccc1F (stereo not given) | i | nt | nt | nt | nt | nt | nt | nt
COc1ccc(N=Nc2nc3ccc(Br)cc3n2C)cc1 | + | i | i | i | i | i | 88 | 116
COc1ccc(/C=N/NC(=O)c2nc(-c3ccccc3)cc(-c3ccccc3)n2)cc1 | i | i | i | i | i | i | nt | nt
O=C(c1ccc2c(=O)n(-c3ccccc3)c(=S)[nH]c2c1)N1CCN(c2ccccc2)CC1 | i | nt | nt | nt | nt | nt | nt | nt
Cc1ccccc1OCC(=O)OCC(=O)NCCc1ccccc1 | i | nt | nt | nt | nt | nt | nt | nt
CCOC(=O)c1[nH]cnc1N=Nc1c(O)ccc2ccccc12 | 93 | i | i | i | i | i | 75 | 84
N#Cc1c(SCC(=O)Nc2nccs2)sc2c(O)cc(=O)[nH]c12 | 50 | nt | nt | nt | nt | nt | i | i
O=P(c1ccccc1)(c1ccccc1)c1ccc(O)cc1 | i | nt | nt | nt | nt | nt | nt | nt
CCNc1ccc2noc3c2c1C(=O)c1ccccc1-3 | + | i | i | i | i | 88 | 184 | +
O=C(Nc1ccc(-c2nc3ccccc3o2)cc1)c1ccc(N2CCOCC2)c([N+](=O)[O-])c1 | i | i | i | i | i | i | nt | nt
O=C(CN1C(=O)/C(=C2\SC(=S)N(CCS(=O)(=O)O)C2=O)c2ccccc21)Nc1cccc(Br)c1 | 102.7 | nt | nt | nt | nt | nt | i | 94.4
O=C(Nc1ccccn1)C1COc2ccccc2O1 (stereo not given) | i | i | i | i | i | i | nt | nt
O=C(COc1cccc(C(F)(F)F)c1)Nc1ccc(S(=O)(=O)N2CCCCC2)cc1 | i | nt | nt | nt | nt | nt | nt | nt
Nc1ccc(N)c(C(=O)O)c1 | 101.0 | nt | nt | 92.4 | nt | 97.6 | 72.0 | 111.8
COc1ccc(S(=O)(=O)C(C#N)c2nc3ccccc3nc2N2CCCCC2)cc1 (stereo not given) | 79.1 | i | i | i | i | i | i | i
O=C1c2cccc3c(N4CCCCC4)ccc(c23)C(=O)N1c1ccc(O)cc1 | 68 | i | i | i | i | i | 60 | 72
CCCCC1=CC2=C(c3ccco3)C(=O)C(C)(OC(=O)c3ccc(OC)cc3)C(=O)C2=CN1CCOC (stereo not given) | i | i | i | i | nt | i | nt | nt
COC1CCCN(Cc2c(C(=O)N3CCN(C4CCCCC4)CC3)nc3ccccn23)C1 (stereo not given) | 70.2 | nt | nt | nt | nt | nt | 39.8 | 41.9
CC(C)C[C@H]1C(=O)N2CCC[C@H]2[C@]2(O)O[C@](NC(=O)[C@@H]3C=C4c5cccc6[nH]c(Br)c(c56)CC4N(C)C3)(C(C)C)C(=O)N12 (stereo not given in full) | 110.6 | i | i | i | i | i | i | i
O=C(Nc1ccc2c(c1)OCO2)c1noc2c1CCCC2 | i | nt | nt | nt | nt | nt | nt | nt
CCc1cc(=O)oc2cc(C)c(CN3CCCC(C)C3)c(O)c12 (stereo not given) | 47 | i | i | 52 | i | 93 | i | i
CCOc1cccc(C2c3c(oc4ccccc4c3=O)C(=O)N2c2ccccn2)c1 (stereo not given) | i | i | nt | i | i | i | nt | nt
SMILES | MCL1 BIM primary | TNF death inh | L929 necroptosis | Mcl1 Noxa PPI | Bim-Mcl-1 | Mcl1-Bid inh | Bcl-xL conf | MCL1 inh confirm
COc1ccc(NC(=O)C2CCCN(S(=O)(=O)c3ccccc3)C2)c(OC)c1 (stereo not given) | i | nt | nt | nt | nt | nt | nt | nt
CCCCn1c(N)c(N(CCOC)C(=O)CC(NC(=O)c2ccccc2)c2ccccc2)c(=O)[nH]c1=O (stereo not given) | i | nt | nt | nt | nt | nt | nt | nt
Cc1ccc(C=C2C(=O)c3ccccc3C2=O)o1 | i | i | i | i | i | i | nt | nt
COc1ccc2nc(NC(=O)Nc3ccccc3OC)sc2c1 | i | nt | nt | nt | nt | nt | nt | nt
Cc1occc1C(=O)N/N=C/C=C/c1ccc(N(C)C)cc1 | i | nt | nt | nt | nt | nt | nt | nt
COc1cc(OC)c(C2Nc3ccccc3NC3=C2C(=O)CC(C)(C)C3)cc1OC (stereo not given) | i | nt | nt | nt | nt | nt | nt | nt
CCO/C=C1\SC(=S)N(c2ccc(Cl)cc2)C1=O | i | i | i | i | nt | i | nt | nt
Cc1nc(-c2ccccc2)sc1C(=O)CSc1ccc(Br)cc1 | i | i | i | i | i | i | nt | nt
Cc1onc(-c2ccccc2)c1-c1nnc(CN2CCN(S(=O)(=O)c3ccccc3F)CC2)o1 | i | nt | nt | nt | nt | nt | nt | nt
Cc1cc2nc3c(=O)n(CCc4ccccc4)c(=O)[nH]c3nc2cc1N | + | i | i | i | nt | i | 190 | +
O=C(CN1C(=O)/C(=C/c2ccco2)SC1=S)NC1CCS(=O)(=O)C1 (stereo not given) | 63.6 | nt | nt | nt | nt | nt | i | i
Cc1cc(F)ccc1S(=O)(=O)N1CCCOC1CNC(=O)C(=O)NCc1ccccn1 (stereo not given) | i | nt | nt | nt | nt | nt | nt | nt
COc1ccc2[nH]c(C(=O)Nc3ncc(C)cc3Br)cc2c1 | 52 | i | i | i | nt | i | i | i
O=C(O)CCNc1ccc(NCCC(=O)O)c2c1C(=O)c1ccccc1C2=O | 153.9 | nt | nt | nt | nt | nt | 101.6 | 129.9
Cc1nn(-c2ccccc2)c(Cl)c1/C=N/Nc1ccc(Cl)c(C(=O)O)c1 | i | i | i | i | i | i | nt | nt
CCS(=O)(=O)c1ccc(-c2cccc(NC(=O)COc3ccc(Cl)cc3)c2)nn1 | i | nt | nt | nt | nt | nt | nt | nt
CCOC(=O)c1cc2c(=O)n3ccccc3nc2n(Cc2ccco2)c1=NC(=O)c1ccc(OC)cc1OC | 52.2 | i | i | i | i | i | i | i
CCOC(=O)C1=C(C)NC(C)=C(C(=O)OCC)C1C(=O)OCC(N)=O | 110 | i | i | i | i | i | i | i
COc1ccccc1CC(=O)Nc1nc(-c2ccc(F)c(F)c2)cs1 | i | nt | nt | nt | nt | nt | nt | nt
CC(=O)Nc1ccc(NC(=O)CSc2nnc(-c3cccs3)n2N)cc1 | i | nt | nt | nt | nt | nt | nt | nt
NC(CO)C(=O)NNCc1ccc(O)c(O)c1O (stereo not given) | 72 | i | i | 101 | i | i | 37 | 61
Cc1cc(OCC(=O)NC2CC2)c2c(C)c(C)c(=O)oc2c1 | i | nt | nt | nt | nt | nt | nt | nt
